The text below walks through data of PubChem BioAssay (Tox21).

Records with an inconclusive call do not appear. Where a call stands in place of a potency, no number is given. Some structures have more than one record in an assay (separate samples or runs), and their calls can disagree. Activity calls are given as the source filed them. Calls follow the shape of the dose curve; as a rule, active = well fitted activation curve with a large enough effect in the signal ratio in the repeat runs (not every such curve was filed as active); inconclusive = weak or mixed curves; inactive = flat fitted curve, though single readings scatter; the % refers to the signal ratio.
Potency is read from the fitted curve at half-maximal effect.

The nature of the test: qHTS assay to identify small molecule agonists of H2AX (AID 1224845). The conditions noted are these: CHO-K1 phospho-H2AX Ser139 HTRF, 3 h; series mostly up to 154 µM; activation (H2AX phosphorylation): at the top concentration. The text has this:
National Center for Advancing Translational Sciences [NCATS]
NIH Chemical Genomics Center [NCGC]
U.S. Environmental Protection Agency [EPA]
National Institutes of Environmental Health Sciences [NIEHS]
National Toxicology Program [NTP]
U.S. Food and Drug Administration [FDA]
HTRF phospho-H2AX (Ser139) assay (Cisbio Bioassays, US) enables the quantitative detection of the histone variant H2AX when phosphorylated on serine 139. When double-stranded DNA breaks, either by ionizing radiation or endogenous physiological processes, H2AX becomes phosphorylated at Ser139. This phospho-Ser139 serves as a sensitive biomarker for the detection of such breaks, localizing the site of DNA repair. So, HTRF phospho-H2AX Ser139 is a pertinent assay to study genome stability, the cell cycle, DNA repair, and it serves as a biomarker for cancer, and to understand aging. Wild type CHO-K1 cells were used to identify the inducers of Phospho-H2AX Ser 139 from the Tox21 10K compound collections.
Tox21 Assay Protocol Summary:
The CHO-K1 cells suspended in culture medium containing 10% FBS were dispensed at 1000 cells/ 3 ul/well in 1536-well white wall/solid bottom plates (Greiner Bio-One North America, NC) using a Multidrop Combi (Thermo Fisher Scientific Inc., Waltham, MA). After the assay plates were incubated at 37C overnight, 23 nl of compounds at 15 concentrations (from 5-48 columns) or positive control (from 1 to 4 columns) were transferred to the assay plates using a Pintool station (Wako, San Diego, CA) into each well resulting in a final DMSO concentration of 0.76%. After 3hr incubation at 37C, 1 uL/well Supplemented Lysis buffer (diluted 100 fold blocking reagent in lysis buffer) (HTRF Phospho-H2A.X (S139) Assay kit from Cisbio US Inc., Bedford, MA) was added using a Flying Reagent Dispenser (FRD) (Aurora Discovery, CA). After 10sec spin at 1000 rpm in a plate centrifuge, the assay plates were incubated at room temperature for 30 min. Then followed by the addition of 1 uL/well detection buffer (containing a mixture of two antibodies, one labeled with cryptate, Anti pH2AX (S139)-K and another labeled with d2, Anti H2AX-d2) using FRD. After incubation at room temperature for 24 hr, the time resolved fluorescence at excitation 320 nm and emissions at 665 nm and 620 nm was measured using an Envision plate reader (PerkinElmer, Waltham, MA).
Regarding `Cc1cccc(N)c1N`, the Potency entry was “inactive”.
Turning to `Cc1ccc(N)c(N)c1`, the “activation (H2AX phosphorylation)” value was 7.33% (inactive).
In the case of `CCCCCCOC(=O)c1ccccc1C(=O)OCCCCCC`, the Potency result was “inactive”.
For `O=S(=O)(Oc1ccc(Cl)cc1)c1ccc(Cl)cc1`, the Potency result was “inactive”.
The same measure, in the same setting: under `CC(C)Oc1cc(-n2nc(C(C)(C)C)oc2=O)c(Cl)cc1Cl` stands “inactive”.
Still for that read-out and setting: the result for `NNC(N)=S` reads 105 µM (active) and inactive.
For the compound `c1nc[nH]n1`, the “activation (H2AX phosphorylation)” value was 1.88% (inactive).
Turning to `CNC(=O)Oc1cccc2c1OC(C)(C)O2`, the “activation (H2AX phosphorylation)” value was 0.611% (inactive).
`Oc1cc(Cl)ccc1Cl`: the Potency entry is “inactive”.
`c1ccc(NNc2ccccc2)cc1`: the Potency entry was “inactive”.
Still for that read-out and setting: the result for `CCN(CC)C(=O)SCc1ccc(Cl)cc1` reads “inactive”; that for `CC1(C)C(C=C(Cl)Cl)C1C(=O)OC(C#N)c1cccc(Oc2ccccc2)c1` (stereo not given), “inactive”.
Turning to `O=[N+]([O-])c1ccc(O)c([N+](=O)[O-])c1`, the Potency result was “inactive”.
Take `O=C(O)CC[N+](=O)[O-]`: the Potency entry is “inactive”.
Consider `O=P(O)(O)CCCl`, for which the Potency result is “inactive”.
On to `C#CCOS(=O)OC1CCCCC1Oc1ccc(C(C)(C)C)cc1` (stereo not given), for which the Potency entry is “inactive”.
Still for that read-out and setting: the result for `CCCCC(CC)COC(=O)Cl` (stereo not given) reads “inactive”.
The same measure, in the same setting: under `NC(=S)Nc1ccccc1` stands “inactive”.
Consider `Cc1ccc2c(c1N)C(=O)c1ccccc1C2=O`, for which the “activation (H2AX phosphorylation)” value was -6.07% (inactive).
`O=C(NC(=O)c1c(F)cccc1F)Nc1ccc(Cl)cc1`: the Potency entry was “inactive”.
Still for that read-out and setting: under `CN(C)c1ccc(C(=O)c2ccc(N(C)C)cc2)cc1` stands “inactive”; under `CCCCCCCCC(=O)NCc1ccc(O)c(OC)c1`, “inactive”; under `CCC(=O)O[C@H]1CC[C@H]2[C@@H]3CCC4=CC(=O)CC[C@]4(C)[C@H]3CC[C@]12C`, “inactive”.
The same measure, in the same setting: under `C=CCN(CC=C)C(=O)C(Cl)Cl` stands “inactive”; under `CCCCCCCCOC(=O)c1ccccc1C(=O)OCCCCCCCC`, “inactive”.
As for `CCN(N=O)C(N)=O`, the Potency entry is “inactive”.
Still for that read-out and setting: under `N#CC(Br)Br` stands “inactive”; under `CCC(C)c1cc([N+](=O)[O-])cc([N+](=O)[O-])c1O` (stereo not given), “inactive”.
For `O=C(O)C(F)(F)C(F)(F)C(F)(F)C(F)(F)C(F)(F)C(F)(F)C(F)(F)F`, the Potency entry is “inactive”.
With `O=[N+]([O-])c1c(Cl)c(Cl)c(Cl)c(Cl)c1Cl`, the Potency result is “inactive”.
Turning to `ClC1C(Cl)C(Cl)C(Cl)C(Cl)C1Cl` (stereo not given), the Potency result was “inactive”.
Regarding `Brc1ccc(Oc2cc(Br)c(Br)cc2Br)c(Br)c1`, the Potency entry is “inactive”.
On to `COC(=O)c1sccc1S(=O)(=O)NC(=O)Nc1nc(C)nc(OC)n1`, for which the Potency result was “inactive”.
On the same count and under the same terms, under `Nc1c(Cl)cc([N+](=O)[O-])cc1Cl` stands “inactive”.
For `CCOc1cc(C=O)ccc1O`, the “activation (H2AX phosphorylation)” value was 0.88% (inactive).
On the same count and under the same terms, under `CCCCC(CC)COC(=O)c1ccc(C(=O)OCC(CC)CCCC)c(C(=O)OCC(CC)CCCC)c1` (stereo not given) stands -1.81% (inactive).
On to `S=C1NCCN1`, for which the Potency entry is “inactive”.
Same read-out and setting: under `O=P(Oc1ccccc1)(Oc1ccccc1)Oc1ccccc1` stands “inactive”; under `COP(=O)(OC)OC`, “inactive”; under `Nc1ccc(Cl)c(Cl)c1`, “inactive”.
